Experimental data published in the supplement of paper PMC11732987, “Enantioselective OTUD7B fragment discovery through chemoproteomics screening and high-throughput optimisation” (Communications Chemistry, 2025).
Values without a mark were called inactive.

Key:
Assay in all cases: log2 ratio of Biotin-Ahx-Ub-VS probe labelling (fragment/DMSO); higher = less target engagement (more negative = stronger competition), active = hit call of the paper (q ≤ 0.05, log2 ratio ≤ -1)
Details in all cases: compound concentration: 200 uM; treatment time: 3 h
UniProt O00507 = biological target: UniProt O00507
UniProt O00507, sequence (O00507 whole entry, the tested form may be a part): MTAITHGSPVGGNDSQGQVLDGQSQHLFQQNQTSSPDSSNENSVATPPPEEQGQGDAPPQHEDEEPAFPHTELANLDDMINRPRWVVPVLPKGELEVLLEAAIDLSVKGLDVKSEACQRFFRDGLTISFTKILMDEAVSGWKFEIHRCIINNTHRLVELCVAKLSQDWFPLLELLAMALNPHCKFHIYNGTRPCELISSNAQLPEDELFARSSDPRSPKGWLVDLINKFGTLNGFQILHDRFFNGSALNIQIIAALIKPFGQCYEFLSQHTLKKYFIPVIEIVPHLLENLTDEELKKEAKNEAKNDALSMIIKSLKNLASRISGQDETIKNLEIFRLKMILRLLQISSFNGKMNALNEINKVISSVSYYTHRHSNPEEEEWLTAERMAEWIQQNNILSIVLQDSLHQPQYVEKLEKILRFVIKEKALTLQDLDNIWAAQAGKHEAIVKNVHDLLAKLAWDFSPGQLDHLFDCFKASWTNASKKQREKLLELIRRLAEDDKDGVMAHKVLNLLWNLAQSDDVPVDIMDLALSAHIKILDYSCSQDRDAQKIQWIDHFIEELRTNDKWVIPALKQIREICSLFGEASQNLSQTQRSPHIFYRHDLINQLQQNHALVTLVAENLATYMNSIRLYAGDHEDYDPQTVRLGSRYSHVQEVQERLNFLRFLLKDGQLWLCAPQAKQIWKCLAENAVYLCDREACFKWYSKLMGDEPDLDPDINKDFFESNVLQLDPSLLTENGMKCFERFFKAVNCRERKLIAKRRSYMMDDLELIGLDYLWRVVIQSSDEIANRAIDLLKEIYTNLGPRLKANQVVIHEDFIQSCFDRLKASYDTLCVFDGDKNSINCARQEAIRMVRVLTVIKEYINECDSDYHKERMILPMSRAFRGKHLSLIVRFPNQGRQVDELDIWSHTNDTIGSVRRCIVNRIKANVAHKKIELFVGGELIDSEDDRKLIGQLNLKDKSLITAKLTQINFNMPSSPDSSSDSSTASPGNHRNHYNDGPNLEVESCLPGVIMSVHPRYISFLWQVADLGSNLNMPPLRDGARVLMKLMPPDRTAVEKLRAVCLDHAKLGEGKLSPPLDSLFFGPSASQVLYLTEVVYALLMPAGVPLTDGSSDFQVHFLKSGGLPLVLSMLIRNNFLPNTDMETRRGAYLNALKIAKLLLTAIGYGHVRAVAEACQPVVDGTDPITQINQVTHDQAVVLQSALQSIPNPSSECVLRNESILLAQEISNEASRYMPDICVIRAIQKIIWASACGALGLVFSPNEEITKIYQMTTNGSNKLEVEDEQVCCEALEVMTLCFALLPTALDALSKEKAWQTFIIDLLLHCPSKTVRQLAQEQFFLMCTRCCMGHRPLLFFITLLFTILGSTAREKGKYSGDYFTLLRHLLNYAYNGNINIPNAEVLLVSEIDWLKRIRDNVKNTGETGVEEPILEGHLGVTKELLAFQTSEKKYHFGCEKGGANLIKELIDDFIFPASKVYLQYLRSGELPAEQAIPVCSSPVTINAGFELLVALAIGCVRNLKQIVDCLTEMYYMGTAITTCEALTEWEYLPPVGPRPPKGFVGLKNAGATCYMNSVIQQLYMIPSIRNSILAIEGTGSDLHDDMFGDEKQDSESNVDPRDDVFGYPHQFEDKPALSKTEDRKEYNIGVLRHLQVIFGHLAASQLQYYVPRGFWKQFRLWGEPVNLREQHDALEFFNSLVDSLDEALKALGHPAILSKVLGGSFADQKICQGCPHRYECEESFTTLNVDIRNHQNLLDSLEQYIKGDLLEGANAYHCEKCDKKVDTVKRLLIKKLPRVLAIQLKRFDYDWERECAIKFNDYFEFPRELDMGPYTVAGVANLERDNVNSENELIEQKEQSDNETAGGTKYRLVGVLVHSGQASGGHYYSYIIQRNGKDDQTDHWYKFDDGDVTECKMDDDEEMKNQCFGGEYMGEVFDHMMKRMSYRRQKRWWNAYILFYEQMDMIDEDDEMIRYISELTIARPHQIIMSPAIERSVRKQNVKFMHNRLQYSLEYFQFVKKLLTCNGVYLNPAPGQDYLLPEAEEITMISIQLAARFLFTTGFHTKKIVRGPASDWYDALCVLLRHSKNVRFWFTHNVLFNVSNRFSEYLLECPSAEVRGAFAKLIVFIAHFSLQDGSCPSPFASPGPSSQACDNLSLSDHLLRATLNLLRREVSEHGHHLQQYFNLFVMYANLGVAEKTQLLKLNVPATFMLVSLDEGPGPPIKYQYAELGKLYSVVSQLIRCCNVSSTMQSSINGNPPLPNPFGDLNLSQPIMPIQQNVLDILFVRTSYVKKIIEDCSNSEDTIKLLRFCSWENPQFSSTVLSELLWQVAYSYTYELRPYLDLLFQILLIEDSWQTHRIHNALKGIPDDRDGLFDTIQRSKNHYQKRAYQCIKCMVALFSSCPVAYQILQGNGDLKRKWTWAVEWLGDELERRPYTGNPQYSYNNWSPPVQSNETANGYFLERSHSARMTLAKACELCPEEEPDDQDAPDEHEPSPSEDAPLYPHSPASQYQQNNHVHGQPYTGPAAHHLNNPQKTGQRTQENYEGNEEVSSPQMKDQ
In short: (§1)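 Labelling with Biotin-Ahx-Ub-VS (0.5 µM final, 1 h) followed a 3 h triplicate treatment of HEK293T lysate (495 µg per sample, Tris/CHAPS/IGEPAL buffer with protease inhibitors) with fragment at 200 µM or vehicle. Labelled DUBs were NeutrAvidin-enriched, digested with LysC and trypsin, and run by diaPASEF LC-MS/MS. The values, average log2 fragment/vehicle ratios by unpaired t-test, come from global-median-normalised Spectronaut label-free quantities. Proteins with ≥2 unique peptides were used.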

UniProt P51784 = biological target: UniProt P51784
UniProt P51784, sequence (P51784 whole entry): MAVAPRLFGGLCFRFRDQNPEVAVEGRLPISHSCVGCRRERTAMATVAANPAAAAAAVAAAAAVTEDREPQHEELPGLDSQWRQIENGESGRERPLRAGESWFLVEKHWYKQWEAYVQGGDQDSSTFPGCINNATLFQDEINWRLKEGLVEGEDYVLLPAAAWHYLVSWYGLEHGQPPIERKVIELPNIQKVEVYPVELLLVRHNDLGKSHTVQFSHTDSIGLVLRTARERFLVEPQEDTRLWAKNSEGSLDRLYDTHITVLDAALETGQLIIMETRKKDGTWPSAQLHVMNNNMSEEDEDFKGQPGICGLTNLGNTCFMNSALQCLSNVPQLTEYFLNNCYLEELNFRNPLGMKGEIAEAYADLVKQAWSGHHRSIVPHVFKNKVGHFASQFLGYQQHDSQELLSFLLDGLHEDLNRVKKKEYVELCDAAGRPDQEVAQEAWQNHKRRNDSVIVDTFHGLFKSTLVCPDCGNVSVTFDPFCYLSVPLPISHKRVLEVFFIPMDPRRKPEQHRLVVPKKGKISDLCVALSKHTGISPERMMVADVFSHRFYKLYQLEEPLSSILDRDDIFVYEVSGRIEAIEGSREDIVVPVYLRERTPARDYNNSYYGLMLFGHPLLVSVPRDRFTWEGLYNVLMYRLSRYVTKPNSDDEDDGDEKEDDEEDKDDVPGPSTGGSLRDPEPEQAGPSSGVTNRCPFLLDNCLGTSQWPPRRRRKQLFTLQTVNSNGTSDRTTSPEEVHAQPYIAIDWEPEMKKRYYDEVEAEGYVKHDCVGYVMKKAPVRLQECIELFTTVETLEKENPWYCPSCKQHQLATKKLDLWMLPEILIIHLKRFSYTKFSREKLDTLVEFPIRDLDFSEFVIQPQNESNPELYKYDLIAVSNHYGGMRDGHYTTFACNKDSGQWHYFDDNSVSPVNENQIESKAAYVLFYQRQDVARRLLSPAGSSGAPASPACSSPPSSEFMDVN
In short: as §1

UniProt Q5T2D3 = biological target: T1, UniProt Q5T2D3
T1 sequence (whole entry): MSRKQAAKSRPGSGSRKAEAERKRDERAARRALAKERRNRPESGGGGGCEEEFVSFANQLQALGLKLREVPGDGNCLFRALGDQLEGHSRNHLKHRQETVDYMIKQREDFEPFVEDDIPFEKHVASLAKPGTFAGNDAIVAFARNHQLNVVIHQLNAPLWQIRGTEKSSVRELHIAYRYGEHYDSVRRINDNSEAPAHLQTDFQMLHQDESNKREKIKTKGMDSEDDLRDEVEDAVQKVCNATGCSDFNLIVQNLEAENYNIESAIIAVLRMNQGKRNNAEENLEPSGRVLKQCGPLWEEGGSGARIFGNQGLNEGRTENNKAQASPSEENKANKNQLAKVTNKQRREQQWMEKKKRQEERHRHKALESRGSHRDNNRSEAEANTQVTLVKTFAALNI
In short: as §1

UniProt Q8TE49 = biological target: T2, UniProt Q8TE49
T2 sequence (whole entry): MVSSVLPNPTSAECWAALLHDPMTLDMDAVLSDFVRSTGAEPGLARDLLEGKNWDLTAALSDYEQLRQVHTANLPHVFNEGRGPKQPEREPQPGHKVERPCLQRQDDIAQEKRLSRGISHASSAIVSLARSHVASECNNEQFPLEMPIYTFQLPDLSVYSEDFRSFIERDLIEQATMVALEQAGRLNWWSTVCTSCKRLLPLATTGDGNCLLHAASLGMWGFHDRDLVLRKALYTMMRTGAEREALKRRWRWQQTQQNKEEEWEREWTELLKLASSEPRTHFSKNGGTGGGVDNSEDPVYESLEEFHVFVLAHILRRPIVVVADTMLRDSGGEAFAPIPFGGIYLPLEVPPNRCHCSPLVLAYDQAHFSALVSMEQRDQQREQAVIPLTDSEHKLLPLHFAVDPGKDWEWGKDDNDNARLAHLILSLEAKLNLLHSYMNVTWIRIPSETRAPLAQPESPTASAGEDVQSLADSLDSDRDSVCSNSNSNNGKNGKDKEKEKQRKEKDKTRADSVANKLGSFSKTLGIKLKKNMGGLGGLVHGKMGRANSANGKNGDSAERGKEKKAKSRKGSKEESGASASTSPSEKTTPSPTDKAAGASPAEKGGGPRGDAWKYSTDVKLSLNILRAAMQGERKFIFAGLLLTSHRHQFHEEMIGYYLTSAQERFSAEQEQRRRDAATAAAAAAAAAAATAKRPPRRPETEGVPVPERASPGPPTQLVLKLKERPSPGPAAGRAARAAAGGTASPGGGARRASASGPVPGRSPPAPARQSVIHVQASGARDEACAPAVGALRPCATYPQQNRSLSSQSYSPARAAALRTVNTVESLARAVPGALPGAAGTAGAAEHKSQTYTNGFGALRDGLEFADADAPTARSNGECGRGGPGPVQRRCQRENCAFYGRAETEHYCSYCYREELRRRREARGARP
In short: as §1

UniProt Q9P2H5 = biological target: T3, UniProt Q9P2H5
T3 sequence (whole entry): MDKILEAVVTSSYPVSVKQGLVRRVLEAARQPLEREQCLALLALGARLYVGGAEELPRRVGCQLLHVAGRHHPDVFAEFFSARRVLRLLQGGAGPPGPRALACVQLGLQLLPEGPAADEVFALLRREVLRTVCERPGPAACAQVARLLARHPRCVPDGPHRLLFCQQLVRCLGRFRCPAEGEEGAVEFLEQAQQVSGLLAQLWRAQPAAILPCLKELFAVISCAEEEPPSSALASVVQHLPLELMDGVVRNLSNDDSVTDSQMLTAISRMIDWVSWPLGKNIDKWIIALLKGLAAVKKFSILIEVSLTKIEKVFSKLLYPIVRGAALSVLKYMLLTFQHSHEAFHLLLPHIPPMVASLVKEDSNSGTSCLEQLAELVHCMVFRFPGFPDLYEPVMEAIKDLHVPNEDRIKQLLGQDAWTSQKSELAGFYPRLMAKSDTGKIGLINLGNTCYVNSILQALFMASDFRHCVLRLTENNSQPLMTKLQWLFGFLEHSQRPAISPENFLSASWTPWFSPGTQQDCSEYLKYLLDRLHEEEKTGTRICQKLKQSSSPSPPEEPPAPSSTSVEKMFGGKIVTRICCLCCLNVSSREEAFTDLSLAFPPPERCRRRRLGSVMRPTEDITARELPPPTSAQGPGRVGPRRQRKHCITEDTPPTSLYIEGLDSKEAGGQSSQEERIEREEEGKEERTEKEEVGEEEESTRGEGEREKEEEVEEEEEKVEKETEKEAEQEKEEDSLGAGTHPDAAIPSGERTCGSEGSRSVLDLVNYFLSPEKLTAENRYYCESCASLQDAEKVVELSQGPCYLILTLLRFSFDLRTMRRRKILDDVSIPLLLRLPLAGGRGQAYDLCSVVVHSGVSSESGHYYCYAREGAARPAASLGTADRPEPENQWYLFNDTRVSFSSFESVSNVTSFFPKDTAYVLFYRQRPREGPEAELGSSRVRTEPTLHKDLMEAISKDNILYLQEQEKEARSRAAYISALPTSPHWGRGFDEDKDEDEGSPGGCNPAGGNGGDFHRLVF
In short: as §1

UniProt Q9UGI0 = biological target: T4, UniProt Q9UGI0
T4 sequence (whole entry): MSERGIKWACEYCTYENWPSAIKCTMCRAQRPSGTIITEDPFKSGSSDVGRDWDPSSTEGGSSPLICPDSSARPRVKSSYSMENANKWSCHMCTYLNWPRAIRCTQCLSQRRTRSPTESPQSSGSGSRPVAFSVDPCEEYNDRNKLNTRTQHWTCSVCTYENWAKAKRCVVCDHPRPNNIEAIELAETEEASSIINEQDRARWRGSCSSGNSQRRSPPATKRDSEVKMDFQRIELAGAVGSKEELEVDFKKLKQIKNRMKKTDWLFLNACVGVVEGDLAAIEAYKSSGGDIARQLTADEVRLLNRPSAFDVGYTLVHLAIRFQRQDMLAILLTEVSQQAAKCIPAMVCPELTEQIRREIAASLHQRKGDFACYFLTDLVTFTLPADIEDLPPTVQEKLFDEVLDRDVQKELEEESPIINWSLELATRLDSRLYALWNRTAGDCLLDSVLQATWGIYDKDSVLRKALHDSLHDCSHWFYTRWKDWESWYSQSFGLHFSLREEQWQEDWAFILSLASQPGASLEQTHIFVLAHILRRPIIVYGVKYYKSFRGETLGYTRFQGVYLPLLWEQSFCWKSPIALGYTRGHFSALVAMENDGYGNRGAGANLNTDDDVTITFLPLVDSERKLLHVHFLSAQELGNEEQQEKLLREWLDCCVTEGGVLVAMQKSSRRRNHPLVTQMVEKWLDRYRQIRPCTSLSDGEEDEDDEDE
In short: as §1

YOD1 = biological target: T5, YOD1 (UniProt Q5VVQ6)
T5 sequence (whole entry): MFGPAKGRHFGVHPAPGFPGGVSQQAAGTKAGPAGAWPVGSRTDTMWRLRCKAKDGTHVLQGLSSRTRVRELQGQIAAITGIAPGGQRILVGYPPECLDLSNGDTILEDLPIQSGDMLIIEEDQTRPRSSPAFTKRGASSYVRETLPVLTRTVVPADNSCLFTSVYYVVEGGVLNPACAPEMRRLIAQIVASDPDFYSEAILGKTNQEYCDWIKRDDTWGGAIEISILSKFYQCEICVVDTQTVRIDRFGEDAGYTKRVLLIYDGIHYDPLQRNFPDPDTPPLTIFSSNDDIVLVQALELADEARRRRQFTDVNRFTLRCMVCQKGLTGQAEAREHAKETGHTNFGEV
In short: as §1

SMILES | log2 ratio of Biotin-Ahx-Ub-VS probe labelling (UniProt O00507) | log2 ratio of Biotin-Ahx-Ub-VS probe labelling (UniProt P51784) | log2 ratio of Biotin-Ahx-Ub-VS probe labelling (UniProt Q5T2D3) | log2 ratio of Biotin-Ahx-Ub-VS probe labelling (UniProt Q8TE49) | log2 ratio of Biotin-Ahx-Ub-VS probe labelling (UniProt Q9P2H5) | log2 ratio of Biotin-Ahx-Ub-VS probe labelling (UniProt Q9UGI0) | log2 ratio of Biotin-Ahx-Ub-VS probe labelling (YOD1)
Cl.O=C(CCl)NC1(c2ncccn2)CCC1 | -0.0196 | 0.0134 | -0.0112 | 0.0256 | -0.0207 | -0.201 | 0.161
Cc1cc(C(=O)NC2CCN(C(=O)CCl)CC2)no1 | -0.438 | -0.169 | -0.252 | -0.394 | 0.0224 | -0.0524 | -0.256
O=C(CCl)Nc1ccc(F)cc1Cl | -0.442 | -0.238 | -0.425 | -1.35 | -0.211 | -1.18 (active) | -0.759
O=C(CCl)N1CC=C(c2c[nH]c3ccccc23)CC1 | -1.28 (active) | -0.291 | -0.405 | -0.72 | -0.734 | -1.14 (active) | -0.219
CC1(NC(=O)CCl)CCS(=O)(=O)C1 (configuration not stated) | -0.402 | -0.612 | -0.858 | -1.44 (active) | -0.61 | -0.698 | -0.754
Cc1cccc(N2CCC(NC(=O)CCl)C2=O)c1 (configuration not stated) | 0.294 | -0.28 | -0.334 | -0.961 | -0.395 | -0.883 | -0.459
Cc1nc(-c2cccc(NC(=O)CCl)c2)cs1 | -0.692 | -0.269 | -0.317 | -0.655 | -0.193 | -1.43 (active) | -0.369
O=C(CCl)Nc1ccc2c(c1)OC(F)(F)O2 | -0.0305 | 0.0816 | -0.375 | -0.815 | -0.115 | -0.637 | -0.0381
O=C(CCl)NCC1(c2ccccc2)CC1 | 0.153 | 0.117 | -0.0752 | -0.408 | -0.071 | -1.08 (active) | 0.0857
O=C(CCl)N1c2ccccc2NC(=O)C12CCCC2 | -0.37 | 0.258 | -0.0754 | -0.35 | 0.0618 | -0.0496 | -0.0709
COc1ccc(C2CCCN2C(=O)CCl)c(OC)c1 (configuration not stated) | 0.129 | -0.237 | -0.139 | -0.514 | -0.249 | -0.113 | -0.0199
